High-throughput results deposited in PubChem BioAssay by National Center for Advancing Translational Sciences (NCATS).
JMJD2A Tudor: qHTS Assay for Inhibitors of JMJD2A-Tudor Domain. Lysine-specific demethylase 4A (Homo sapiens), O75164. AlphaScreen JMJD2A-Tudor / H3K4me3 peptide binding. Potency, µM (series often up to 114 µM), inactives show top-dose activity change, negative = inhibition, hits mostly inhibitors. hit rate 4.4% among 390,000. AID 504339, 2011; also: % is scaled to controls: 0 for no effect and ±100 for the full control effect; nearly all actives have a fitted effect of over 50% in size
BAZ2B block: qHTS Assay for Inhibitors of BAZ2B. AlphaScreen BAZ2B-H3K14Ac peptide displacement. Potency, µM (titrated, usually from 114 µM), inactives show at the top dose activity change, negative = inhibition, usual class: inhibitors. hit rate 4.4% among 360,000. AID 504333, 2011; also: % is scaled to controls: 0 for no effect and ±100 for the full control effect; nearly all actives have a fitted effect of over 60% in size
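Compounds, titrated to a top concentration of 110 uM, were incubated 30 min at room temperature with preformed BAZ2B/acetyl-K14 H3 peptide complex (50 nM each). Proximity signal was measured by AlphaScreen after 20 min with beads.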
G9a inh: qHTS Assay for Inhibitors of Histone Lysine Methyltransferase G9a | G9a H3K9 monomethylation, AlphaScreen, 2 h | AID 504332, 2011 | Histone-lysine N-methyltransferase EHMT2 (Homo sapiens), Q96KQ7 | hit rate 8.8% among 350,000 | Potency, µM (highest dose often 102 µM), for the others: at the highest dose activity, negative = inhibition, hits mostly inhibitors; also: % is scaled to controls: 0 for no effect and ±100 for the full control effect; nearly all actives have a fitted effect of over 75% in size
Target sequence (Q96KQ7 913-1193 limits assumed): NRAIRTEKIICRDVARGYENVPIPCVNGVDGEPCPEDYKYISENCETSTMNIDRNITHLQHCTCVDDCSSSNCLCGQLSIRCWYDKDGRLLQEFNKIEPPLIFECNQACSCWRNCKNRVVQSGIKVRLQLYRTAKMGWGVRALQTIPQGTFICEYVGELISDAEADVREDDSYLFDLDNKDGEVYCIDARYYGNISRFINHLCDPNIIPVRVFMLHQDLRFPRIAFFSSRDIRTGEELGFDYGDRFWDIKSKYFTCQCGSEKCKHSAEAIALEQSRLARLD
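AlphaScreen read-out: biotin-H3K9 peptide (500 nM) methylation by 20 nM enzyme with 20 uM SAM, 2 h at room temperature after 15 min compound preincubation; anti-monomethyl H3K9 antibody plus donor/acceptor beads, 10 min dark.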
HP1b chromo inh: HTS for Inhibitors of HP1-beta Chromodomain Interactions with Methylated Histone Tails; Potency, µM (series often up to 114 µM), for the others: at the top dose activity change, negative = inhibition, actives largely listed as inhibitors; hit rate 0.56% among 390,000; Chromobox protein homolog 1 (Homo sapiens), P83916; AlphaScreen HP1-beta / biotin-H3K9me3 peptide binding; also: nearly all actives have a fitted effect of over 70% in size
Target sequence (P83916 whole entry, looked up): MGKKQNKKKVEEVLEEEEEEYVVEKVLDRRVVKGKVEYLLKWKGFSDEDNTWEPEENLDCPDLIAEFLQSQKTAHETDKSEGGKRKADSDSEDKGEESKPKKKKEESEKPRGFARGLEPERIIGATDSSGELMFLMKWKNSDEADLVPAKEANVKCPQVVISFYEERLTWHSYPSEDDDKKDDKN
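HP1-beta protein (50 nM final) preincubated 30 min at room temperature with biotinylated H3(1-18)K9me3 peptide (50 nM) in PBS pH 7.4, 0.01% Tween-20, then compound added for 30 min. AlphaScreen streptavidin donor/nickel chelate acceptor beads (10 ug/mL final), 30 min dark, luminescence read.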
Sfp inh: qHTS Assay for Inhibitors of Bacillus subtilis Sfp phosphopantetheinyl transferase (PPTase); 4'-phosphopantetheinyl transferase ffp (Bacillus subtilis), Q9F4F7; Biochemical Sfp PPTase activity, qHTS; Potency, µM, without a hit: largest response in the series, negative = inhibition, usual class: inhibitors; hit rate 3.5% among 310,000; AID 1490, 2009;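 also: the enzyme is Sfp with the accession as filed and its product quenches rhodamine fluorescence; 0% = enzyme reaction without inhibitor and -100% = no enzyme wells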
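After 15 min at room temperature with compound, 15 nM Sfp received 5 uM rhodamine-CoA plus 12.5 uM BHQ-2-ybbR (50 mM Hepes pH 7.6, 10 mM MgCl2). Rate came from the fluorescence difference over 30 min, ex 525/em 598 nm.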
* marks the source's active call; other numbers are inactive results; ? = inconclusive; nt = no result given; [ ] = remark or other dose. A selection: hits, their analogues and other compounds. The true share with any hit is near 12%. Calls follow the shape of the dose curve; as a rule, active = well fitted curve in the direction sought with a large enough effect; inconclusive = small, poorly fitted or top-dose-only effect, or another doubt; inactive = no such curve, though single readings can be large; an effect the other way counts as inactive or inconclusive. Potency is read from the fitted curve at half-maximal effect.

SMILES | JMJD2A Tudor | BAZ2B block | G9a inh | HP1b chromo inh | Sfp inh
Cc1ccc(CCNC(=O)C2CCN(S(=O)(=O)N3CCOCC3)CC2)cc1 | 28.2µM* | -3.9% | 10.0% | ? | 5.0%
FC(F)(F)c1cc(-c2cccs2)nc2cc(-c3ccccc3)nn12 | 33.3% | 21.8% | 17.3%[59 µM] | 70.3% | 3.3%
COc1ccc(-c2noc(-c3ccc(NCc4ccco4)c([N+](=O)[O-])c3)n2)cc1OC | -7.9% | -11.2% | -8.7%[59 µM] | 18.1% | nt
FC(F)Oc1ccc(-c2csc(=Nc3cccnc3)n2CC2CCCO2)cc1 (stereo unspecified) | -28.0%[57.1 µM] | 44.7µM* | ? | ? | 9.0%
COC(=O)c1cc(NC(=S)N2CCN(C(=O)C3CCCO3)CC2)cc(C(=O)OC)c1 (stereo unspecified) | -7.0% | -2.3% | -5.6% | 34.9% | 5.6%
CN1CCCN(S(=O)(=O)c2ccccc2)c2nc3ccccc3nc21 | 71.9% | 42.4% | ? | 200.9% | nt
Cc1ccc([N+](=O)[O-])cc1S(=O)(=O)NCCc1c(C)[nH]c2ccccc12 | ? | 50.1µM* | ? | -31.1% | -3.3%
O=[N+]([O-])c1cccnc1N1CCC(c2cc(-c3cccc(C(F)(F)F)c3)n[nH]2)CC1 | -14.5%[11.4 µM] | 35.5µM* | ? | ? | 15.3%
Cc1ccc(C(=O)c2oc3ccccc3c2NC(=O)COc2ccccc2C)cc1 | 3.1% | 3.0% | 23.4%[59 µM] | 37.6% | nt
CN1/C(=C/C(=S)NC(=O)C2(C)CC2(Cl)Cl)C(C)(C)c2ccccc21 (stereo unspecified) | 35.5µM* | 20µM* | ? | 17.8µM* | 11.2%
CNCCCOc1ccc(Cl)cc1C(C)(C)C | 44.7µM* | 31.6µM* | 14.1µM* | ? | ?
CCOC(=O)Cc1ccc(NC(=O)Nc2cc3c(cc2N2CCCCC2)n(C)c(=O)n3C)cc1 | -30.5% | 2.4% | -4.7%[59 µM] | 10.2% | nt
CCOc1ccc(-c2nc(CNC(=O)NC3CCCCC3)c(C)o2)cc1 | -9.3% | -11.3% | 32.4%[59 µM] | 27.7% | nt
Cc1cccc(OCC(=O)Nc2ccc(C(=O)OCc3cc(=O)n4nc(C5CC5)sc4n3)cc2)c1 | -1.0% | -0.8% | 0.0%[12.7 µM] | 25.0% | nt
CCS(=O)(=O)N1Cc2ccccc2CC1C(=O)Nc1nnc(SCc2ccc(C#N)cc2)s1 (stereo unspecified) | -17.6% | 2.5% | 44.7µM* | 24.1% | 6.0%
Cn1c(CN2CCCC2)nc2cc(NC(=O)c3cccs3)ccc21 | -35.6% | ? | 14.1µM* | 20.3% | -20.4%
COc1cccc(NC(=O)Cn2c(=O)n(-c3ccc(Cl)cc3)c(=O)c3oc4ccccc4c32)c1 | -15.8% | -13.4% | -35.7%[59 µM] | 20.5% | nt
CC(C)CCNC(=O)CC1Nc2c3ccccc3nc(=S)n2C1=O (stereo unspecified) | 10.5% | -30.6% | 56.2µM* | 38.2% | -16.1%
COc1ccc(OC)c(S(=O)(=O)N2CCN(c3ccccc3)CC2)c1 | -15.8% | -27.6% | -8.1% | 23.4% | 11.3%
Cc1ccccc1NC(=O)c1ccc2ccccc2c1 | -9.1% | -4.8% | 5.8% | 14.2% | 7.7%
COc1ccc(NC(=O)c2ccc(CN3CCc4ccccc4C3)cc2)cc1OC | -1.3% | -23.2% | 70.8µM* | 9.8% | -2.7%
CC(C)C(=O)N(c1cc2sc(=O)oc2c2ccccc12)S(=O)(=O)c1cccs1 | ? | 50.1µM* | 1.78µM* | -2.2% | 10µM*
Cc1ccc(-c2noc(-c3cccnc3NCc3ccc(Cl)cc3)n2)cc1 | -5.3% | 1.4% | ? | 58.6% | nt
CN(C)/C=C/c1oc2ccc(O)cc2c1[N+](=O)[O-] | -21.8%[57.1 µM] | 25.1µM* | 50.1µM* | -19.6% | 8.0%
